Experimental data as given in PubChem BioAssay AID2278 (National Center for Advancing Translational Sciences (NCATS), 2010).
Records with an inconclusive call do not appear. Active and inactive are the calls of the source. The call rests on the fitted dose curve; in most records, active means well fitted curve in the direction sought with a large enough effect; inconclusive means small, poorly fitted or top-dose-only effect, or another doubt; inactive means no such curve, though single readings can be large or run the other way.

Molecular target: Group 10 secretory phospholipase A2 (Mus musculus) (UniProt Q9QXX3)
Test: Secondary Assay for Inhibitors of Ubiquitin-specific Protease USP2a: PLA2 Counterscreen
From the text: NIH Molecular Libraries Screening Centers Network [MLSCN] NIH Chemical Genomics Center [NCGC] MLSCN Grant: XO1-MH079852-01 PI Name: Nicholson, Ben. Progenra Inc, Malvern, PA NCGC Assay Overview: Homeostasis of cellular proteins is maintained through a combination of synthesis and degradation. The pathway that accounts for the majority of protein degradation is the ubiquitin-proteasomal pathway. Ubiquitin (Ub) is highly conserved in all cells and the generation of a multi-Ub chain typically targets proteins for degradation by the proteasome. However, ubiquitination is highly reversible and dynamic. Deubiquitination, the reverse process, is catalyzed through the action of enzymes referred to as isopeptidases or deubiquitinating enzymes (DUBs). […]
NCGC Assay Protocol Summary: The assay buffer, prepared fresh at the day of the assay, contains 20mM Tris-HCl pH 8.0, 2mM CaCl2, 2mM beta-mercaptoethanol, 0.1% DMSO. […] Plates were read immediately on an Envision (Perkin Elmer) plate reader using wavelengths of Ex 460nm /Em 535nm. Then, the assay plates were incubated for 2.5 hours and read again on the Envision using the same settings. […] Concentration-response curves were fitted to the normalized data and the concentration-response curves were then classified based on curve quality (r2), response magnitude and degree of measured activity. The time zero reading was used to flag fluorescence artifacts. […]

Group 10 secretory phospholipase A2 (Mus musculus), sequence (Q9QXX3 whole entry, looked up): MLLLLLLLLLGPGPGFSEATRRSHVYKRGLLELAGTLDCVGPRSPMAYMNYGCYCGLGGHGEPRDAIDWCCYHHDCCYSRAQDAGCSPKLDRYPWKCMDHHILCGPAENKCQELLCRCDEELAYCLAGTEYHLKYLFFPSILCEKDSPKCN

| Structure (SMILES) | outcome |
| --- | --- |
| Cc1ccc2scc(N3CCN(C)CC3)c(=O)c2c1 | inactive |
| CC1=NCCc2c1[nH]c1cc(O)ccc21 | inactive |
